Data on 48 molecules can be found in PubChem BioAssay AID588855 (National Center for Advancing Translational Sciences (NCATS), 2011).

The campaign covered roughly 410,000 compounds. About 5,000 (1.2%) were called active. About 13% were inconclusive and are not listed. Shown is part of a subset that was picked to be rich in actives. Values without a mark were called inactive. The call rests on the fitted dose curve; in most records, active means well fitted inhibition curve with a large enough effect; inconclusive means small, poorly fitted or top-dose-only effect; inactive means no such curve, though single readings can be large or run the other way.
On the % scale 0 is the no-effect control and ±100 the full control effect; potency means the concentration at half of the fitted maximal effect.

The assay in a line: qHTS for Inhibitors of TGF-b. Further: nearly all actives have a fitted effect of over 65% in size. The settings on record: HepG2 CAGA-GFP TGF-b/SMAD3 reporter, GFP fluorescence, 18 h, TGF-beta stimulated, 500 pg/mL final; series mostly up to 46.1 µM; activity, negative = inhibition: at the top concentration. The method, boiled down:
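Cell-based qHTS in HEPG2 carrying a CAGA-GFP Smad reporter; compounds added before 500 pg/mL final TGF-beta, 18 h incubation at 37 degrees C, GFP fluorescence quantified per cell by imaging cytometry.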
On the technique in general: Quantitative high-throughput screening tests each substance at several concentrations.
As to `COc1ccc(CCNC(=O)COC(=O)Cc2cc(OC)c(OC)c(OC)c2)cc1`, the “activity, negative = inhibition” value is -3.46%. Same read-out and setting: then `COc1ccc(NC(=O)CSc2nc3ncccc3[nH]2)c(OC)c1`, with 11.2%; and `CCOC(=O)N1CCN(c2cc(C)c([N+](=O)[O-])cc2F)CC1`, with 7.48%; and `COc1cc(Br)cc2cc(S(=O)(=O)c3ccccc3)c(=O)oc12`, with -2.14%. Same read-out and setting: for `CCNS(=O)(=O)c1ccc(NC(=O)c2cncc(Br)c2)cc1` the value was -4.93%.

Turning to `CCc1ccc(C2C(C(=O)Nc3ccccc3)=C(C)Nc3c(C(=O)Nc4ccc(C)cc4)cnn32)cc1` (stereo not drawn), the “activity, negative = inhibition” value is -29.9%. Same read-out and setting: for `COc1ccccc1OCCNC(=O)c1cc([N+](=O)[O-])cc([N+](=O)[O-])c1` the value was 4.16%. For `COc1ccc(/C=C/C(=O)c2ccc(NS(=O)(=O)c3ccc(C)cc3)cc2)cc1O`, the Potency was 12.6 µM (active). Turning to `CNc1ccc(-c2nc(-c3ccco3)no2)cc1[N+](=O)[O-]`, the “activity, negative = inhibition” value was -2.19%. On the same count and under the same terms, for `Cc1cc(C)cc(-n2c(SCC(=O)NCC3CCCO3)nc3c([nH]c4ccccc43)c2=O)c1` (stereo not drawn) the value was 2.07%. For the molecule `CCOc1ccc(N(CC)S(=O)(=O)N2CCCC(C(=O)Nc3ccc(C(C)=O)cc3)C2)cc1` (stereo not drawn), the “activity, negative = inhibition” value is -13.9%. In the case of `COc1ccc(-c2onc(C)c2C)cc1S(=O)(=O)NCC1CCN(Cc2cccc(F)c2)CC1`, the Potency was 8.91 µM (active). Regarding `Cc1ccc(S(=O)(=O)N2[C@@H](c3cccc(Cl)c3)C(C(=O)O)=CC[C@H]2c2ccc(Cl)c(Cl)c2)cc1`, the Potency is 15.8 µM (active). As for `O=[N+]([O-])c1ccc(S(=O)(=O)N2CCN(c3nc(-c4ccccc4)nc4ccccc34)CC2)cc1`, the “activity, negative = inhibition” value is 3.85%. As for `CC1CC(C)CN(C(=O)C2CC(=O)N(c3ccc(F)cc3)C2)C1` (stereo not drawn), the “activity, negative = inhibition” value is 7.86%. As for `COc1ccc(OC)c(CCNC(=O)CCCn2c(=O)c3cccn3c3cccnc32)c1`, the “activity, negative = inhibition” value is -4.81%. Regarding `Cc1cccc(C(=O)Nc2nnc(S(=O)(=O)N3CCCCCC3)s2)c1`, the “activity, negative = inhibition” value was -24.8%. The same measure, in the same setting: then `COc1ccc(N=C2SC(C(=O)Nc3ccc(F)cc3)CC(=O)N2C)cc1` (stereo not drawn), with 3.67%; and `Cc1ccc(S(=O)(=O)N(CC(=O)N/N=C/c2ccc(F)cc2)c2cccc3cccnc23)cc1`, with -1.79%. On to `COc1cccc(CNc2nc(NCc3ccccc3OC)nc3ccsc23)c1`, for which the Potency is 10 µM (active).

Take `CCOC(=O)CCC(NC(=O)c1ccc(CNc2nc3cc(C(F)(F)F)ccc3nc2C(=O)OCC)cc1)C(=O)OCC` (stereo not drawn): the “activity, negative = inhibition” value is 0%. Take `O=S(=O)(NCCOc1cccc2cccnc12)c1ccc(F)cc1`: the “activity, negative = inhibition” value is -15.5%.

As to `Cc1ccc(C)c(Nc2nnc(-c3ccc(C)c(S(=O)(=O)N4CCCCC4)c3)c3ccccc23)c1`, the “activity, negative = inhibition” value is -18.5%. For `Cc1cc(C)cc(NS(=O)(=O)c2ccc(Oc3ncc(C(F)(F)F)cc3Cl)cc2)c1`, the Potency was 12.6 µM (active).

In the case of `COc1ccc(CC(=O)NCCc2sc3nc(-c4ccc(OC)cc4)nn3c2C)cc1`, the “activity, negative = inhibition” value is -12%. With `Brc1cccc(-c2nnn3c2nc(NC2CCCCC2)c2ccccc23)c1`, the “activity, negative = inhibition” value is -8.48%. On the same count and under the same terms, for `Cc1[nH]c2ccccc2c1C(=O)C(=O)N(C)c1ccccc1` the value was -12%; for `CNC(=O)COc1ccc(S(=O)(=O)Nc2ccccc2)cc1`, 3.64%. Take `COc1ccc(-c2nc3c4ccccc4n(CC(=O)Nc4ccc(C(C)=O)cc4)c(=O)n3n2)cc1`: the “activity, negative = inhibition” value is -19%.

In the case of `Cc1c(Cl)cccc1NC(=O)CCS(=O)(=O)c1ccc2c(c1)oc(=O)n2C`, the “activity, negative = inhibition” value was -21.7%. Turning to `COc1ccccc1C1C(C(=O)N2CCCCC2)=C(C)Nc2nc3ccccc3n21` (stereo not drawn), the “activity, negative = inhibition” value was -3.85%. Turning to `O=C(Nc1ccccc1)Oc1cccc2cccnc12`, the Potency was 8.91 µM (active).

Consider `COc1cccc(-c2cc3nc4c(c(N5CCC6(CC5)OCCO6)n3n2)CCCC4)c1`, for which the Potency is 12.6 µM (active).

For `Cc1cc2c(cc1C)N1C(=O)c3cc4ccccc4cc3NC(=O)C1C(=O)N2` (stereo not drawn), the Potency was 12.6 µM (active). As to `COc1ccc(N(Cc2ccc(N(C)C)cc2)C(=O)c2ccc(S(C)(=O)=O)cc2)cc1`, the “activity, negative = inhibition” value is 5.12%. Still for that read-out and setting: for `CC(C)(C)c1ccc(C(CC(=O)O)NS(=O)(=O)Cc2ccccc2)cc1` (stereo not drawn) the value was -8.38%.

Consider `COc1cc(/C=C/C(=O)N2CCc3ccccc3C2)cc(OC)c1OC`, for which the “activity, negative = inhibition” value was 14.2%.

With `CCOC(=O)c1c(S(=O)(=O)NCC(=O)Nc2ccc(Cl)c(C(F)(F)F)c2)c(C)n(C)c1C`, the Potency was 11.2 µM (active). Regarding `COc1ccc(C(=O)COC(=O)CCCC(=O)Nc2cc(C(F)(F)F)ccc2Cl)cc1`, the “activity, negative = inhibition” value was 0%. The same measure, in the same setting: then `CC(=O)Nc1ccc(C=Cc2ccc([N+](=O)[O-])cc2)cc1`, with -0.331%; and `COc1cc(Nc2nc3ccc(Cl)cc3n3cnnc23)cc(OC)c1OC`, with 39.4%. Still for that read-out and setting: then `COc1ccccc1N1CCN(/N=C\C(Br)=C\c2ccccc2)CC1`, with -15.2%; and `COc1ccc(C2=CC(c3ccccc3Cl)n3nc(-c4ccc(Cl)cc4)nc3N2)cc1` (stereo not drawn), with -2.29%.

Regarding `CCCc1cc(C(=O)Nc2ccc(Cl)cn2)cs1`, the “activity, negative = inhibition” value is -13.9%. Same read-out and setting: then `O=C(NC(c1ccc(Cl)cc1)c1cnccn1)C1CCN(Cc2ccc(Cl)cc2)CC1` (stereo not drawn), with 2.45%; and `COc1ccc(OCCNS(=O)(=O)Cc2ccccc2)cc1`, with -7.8%; and `Cc1ccc(CNC(=O)CSc2c(C)cnc3c2c(=O)n(C)c(=O)n3C)cc1`, with 3.08%. Same read-out and setting: for `CCCNC(=O)C1CCN(c2nc3ccc(C)cc3[nH]2)CC1` the value was -3.16%.
